Records with an inconclusive call do not appear. Activity calls are given as the source filed them. Calls come from the whole dose curve; as a rule, active = well fitted activation curve with a large enough effect in the signal ratio in the repeat runs (not every such curve was filed as active); inconclusive = weak or mixed curves, or effect the other way; inactive = no such curve, though single readings can be large or run the other way; the % refers to the signal ratio.

Peroxisome proliferator-activated receptor gamma (Homo sapiens), sequence (P37231 whole entry, looked up): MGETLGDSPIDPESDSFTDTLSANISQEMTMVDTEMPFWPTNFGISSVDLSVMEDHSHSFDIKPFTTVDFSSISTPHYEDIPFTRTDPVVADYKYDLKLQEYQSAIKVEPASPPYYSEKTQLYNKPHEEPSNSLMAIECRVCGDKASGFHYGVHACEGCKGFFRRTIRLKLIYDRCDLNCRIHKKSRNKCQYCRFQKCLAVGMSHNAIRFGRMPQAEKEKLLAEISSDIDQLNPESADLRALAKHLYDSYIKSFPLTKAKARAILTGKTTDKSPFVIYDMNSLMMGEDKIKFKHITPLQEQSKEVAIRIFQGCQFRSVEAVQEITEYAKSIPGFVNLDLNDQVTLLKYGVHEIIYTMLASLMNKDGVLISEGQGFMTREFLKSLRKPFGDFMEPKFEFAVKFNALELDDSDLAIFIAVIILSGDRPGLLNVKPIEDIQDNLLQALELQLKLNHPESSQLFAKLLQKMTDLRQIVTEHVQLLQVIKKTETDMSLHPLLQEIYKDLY

This assay has as its target Peroxisome proliferator-activated receptor gamma (Homo sapiens) (UniProt P37231). Description: qHTS assay to identify small molecule agonists of the peroxisome proliferator-activated receptor gamma (PPARg) signaling pathway (AID 743094). Particulars: HEK293H PPARg-UAS-bla, beta-lactamase FRET ratio, 17 h; series mostly up to 57 µM. The source says: U.S. Tox21 Program National Center for Advancing Translational Sciences [NCATS] NIH Chemical Genomics Center [NCGC] U.S. Environmental Protection Agency [EPA] National Institutes of Environmental Health Sciences [NIEHS] National Toxicology Program [NTP] U.S. Food and Drug Administration [FDA] Tox21 Assay Overview: The peroxisome proliferator-activated receptors (PPARs) are lipid-activated transcription factors of the nuclear receptor superfamily with three distinct subtypes namely PPAR alpha, PPAR delta (also called PPAR beta) and PPAR gamma (PPARg). All these subtypes heterodimerize with Retinoid X receptor (RXR) and these heterodimers regulate transcription of various genes. PPAR-gamma receptor (glitazone receptor) is involved in the regulation of glucose and lipid metabolism. To identify the compounds that activate PPAR-gamma signaling, GeneBLAzer PPAR gamma UAS-bla HEK293H cell line (Invitrogen, Carlsbad, CA, USA) containing a beta-lactamase reporter gene under control of the control of an upstream activator sequence (UAS) stably integrated into HEK293H cells was used to screen Tox21 compound library.
Tox21 Assay Protocol Summary: PPARg-bla cells were dispensed at 3000 cells/6uL/well in 1536-well black wall/clear bottom plates using a Multidrop Combi (Thermo Fisher Scientific, Waltham, MA) dispenser. After the assay plates were incubated at 37C and 5% CO2 for 5 h, 23 nL of compounds dissolved in DMSO, positive controls or DMSO only was transferred to the assay plate by a Pintool station (Kalypsys, San Diego, CA). The assay plates were incubated at 37C for 17 h. After 1 uL of LiveBLAzerTM B/G FRET substrate was added using a Bioraptr Flying Reagent Dispenser (FRD) workstation (Beckman Coulter, Indianapolis, IN, USA), the plates were incubated at room temperature for 1 h, and fluorescence intensity was measured by an Envision plate reader (PerkinElmer, Shelton, CT).
`COC(=O)/C=C(\C)CCC=C(C)C`: the outcome was inactive.

Take `C[Si](C)(C)O[Si](O)(O)O`: the result was inactive.

For `CC(C)(O)CCCC1=CCC(C=O)CC1` (stereo not given), the result was inactive. Take `CCN(CC)CC`: the result was inactive. Consider `NC(=O)CC[C@@H](N)C(=O)O`, for which the outcome was inactive. Turning to `CNC(C)=O`, the result was inactive. With `CCC(=O)OCCOc1ccccc1` the entry was “inactive”; with `O=Cc1ccc(C(=O)O)cc1`, “inactive”; with `CCCCCCC(=O)c1ccccc1`, “inactive”.

Consider `C=COCCCCO`, for which the outcome was inactive. Take `C=C(C)C(=O)OCCCC`: the result was inactive. In the case of `CC(C)(C)C(=O)CC(=O)C(C)(C)C` it was “inactive”; in that of `CCc1ccc(CC)cc1`, “inactive”. In the case of `C[C@@H]1NC(=O)[C@@H](N)CNC(=O)[C@H](C2CCNC(N)=N2)NC(=O)/C(=C/NC(N)=O)NC(=O)[C@H](CNC(=O)C[C@@H](N)CCCN)NC1=O` (stereo not given in full), the outcome was inactive.

As to `CC(=O)SC[C@@H](C)C(=O)N1CCC[C@H]1C(=O)N[C@@H](Cc1ccccc1)C(=O)O`, the result was inactive.

Regarding `CCCCCC(CC)OC(=O)CCCOc1ccc(Cl)cc1Cl` (stereo not given), the outcome was inactive. For `CC(C)(C)OC=O`, the result was inactive. As for `COc1cc(NS(=O)(=O)c2ccc(N)cc2)ncn1`, the result was inactive. `C=CCn1cc[n+](C)c1`: the outcome was inactive. In the case of `C=CC(=O)CC` it was “inactive”. In the case of `O=C1Nc2ccccc2C1=O` it was “inactive”; in that of `NNC(=O)OCc1ccccc1`, “inactive”; in that of `COc1cc(OC)cc(OC)c1`, “inactive”. With `CC(C)OCCO` the entry was “inactive”. In the case of `C[C@H]1COc2c(C3(N)CC3)c(F)cc3c(=O)c(C(=O)O)cn1c23`, the result was inactive. For the compound `Cc1ccc2cccnc2c1`, the result was inactive. Consider `CCCCCCCCOCCC#N`, for which the outcome was inactive. With `CC/C=C\CCCCCCCCCCOC(C)=O` the entry was “inactive”; with `NC[C@H]1O[C@H](O[C@H]2[C@H](O)[C@@H](O[C@H]3O[C@H](CO)[C@@H](O)[C@H](N)[C@H]3O)[C@H](N)C[C@@H]2N)[C@H](N)[C@@H](O)[C@@H]1O`, “inactive”; with `Cc1ccc(N)nc1`, “inactive”. In the case of `C[C@@H](CN1CC(=O)NC(=O)C1)N1CC(=O)NC(=O)C1` it was “inactive”.

As for `CCC(C)(C)C`, the outcome was inactive.

With `COc1cc2nc(N3CCN(C(=O)C4CCCO4)CC3)nc(N)c2cc1OC` (stereo not given), the outcome was inactive. As to `O=S(=O)(O)c1ccc(Cl)cc1`, the result was inactive. For `Nc1nc(Cl)cc(Cl)n1`, the result was inactive. `C/C=C/C(=O)CCCC`: the result was inactive. With `CCCCCCCCCCCCCCBr` the entry was “inactive”. Turning to `Cc1cc(C)c(C)c(C)c1`, the result was inactive. As to `CCCCc1ccc(Cl)cc1`, the result was inactive. For `N[C@H]1C(O)O[C@H](CO)[C@@H](O)[C@@H]1O` (stereo not given in full), the outcome was inactive.
